Measurements published in PubChem BioAssay AID485298 (National Center for Advancing Translational Sciences (NCATS), 2010).
In all, about 320,000 compounds went through this assay and about 740 (0.23%) were called active. Inconclusive results (about 2%) are left out. The sample as a whole holds a higher share of actives than the screen did. Values without a mark were called inactive. Calls follow the shape of the dose curve; as a rule, active = well fitted activation curve with a large enough effect; inconclusive = small, poorly fitted or top-dose-only effect; inactive = no such curve, though single readings can be large or run the other way.

Assay: qHTS Assay for Small Molecule Inhibitors of Mitochondrial Division or Activators of Mitochondrial Fusion; also: nearly all actives have a fitted effect of over 45% in size; as to growth rescue (activation): % of control where 0% means no effect
Settings: S. cerevisiae fusion-defective mutant growth rescue, CellTiterGlo 48 h; series mostly up to 46.1 µM; growth rescue (activation): at the top concentration
From the text: NIH Chemical Genomics Center [NCGC] NIH Molecular Libraries Probe Production centers Network [MLPCN] MLPCN Grant: MH081279-01 Assay Submitter (PI): Jodi M. Nunnari NCGC Assay Overview: The budding yeast S. cerevisiae is a powerful system to study mitochondrial fusion. Unlike other organisms, yeast cells without functional mitochondrial DNA (mtDNA) can be propagated and studied as long as they maintain a mitochondrial compartment and are provided with a fermentable carbon source. When mitochondrial fusion is blocked in yeast, mitochondrial tubules rapidly fragment and division continues unopposed. Under conditions where fusion is compromised in mammalian cells, nearly identical changes in mitochondrial structure have been observed. Thus, these findings indicate that steady state mitochondrial structure in cells is a characteristic and specific indicator of fusion activity. Mounting evidence has pointed to a connection between mitochondrial dynamics and apoptosis in mammalian cells. These studies indicate that in mammalian cells mitochondrial dynamics are more integrated into cellular processes than in yeast cells and have evolved not only to distribute the organelle but also to aid in the regulation of cellular homeostasis. Mitochondrial fusion proteins attenuate apoptosis by inhibiting the release of cytochrome c from mitochondria, in part by controlling cristae structures. Thus, small molecules that inhibit mitochondrial […] may promote apoptosis and potentially act as novel chemotherapeutics and stimulation of apoptosis has become an attractive target of anti-cancer therapies. To identify inhibitors of mitochondrial division, we exploit the growth phenotypes of mitochondrial fusion-defective mutants. The temperature sensitive fusion alleles, such as fzo1-1 and mgm1-5, cause mitochondrial membranes to fragment in cells under non-permissive conditions and cells lose mtDNA, and are unable to grow in the presence of non-fermentable carbon source glycerol. Inhibiting mitochondrial division rescues growth. We have developed and optimized a luminescence cell viability assay in 1536 well format for the identification of inhibitors in the yeast mitochondrial fusion-defective assay.
The yeast glycerol stocks where kindly supplied by the laboratory of Dr. Jodi Nunnari, University of California, Davis. All yeast glycerol stock solutions were stored in single use aliquots at -80C. The CellTiterGlo luminescence reagent, containing luciferase and luciferin, were purchased from Promega, and the reagents were stored according to manufacturer's instructions. The Buffer components for the YPEG yeast growth medium were purchased from Sigma-Aldrich (St. Louis, MO). YPEG growth medium: 1% (w/v) yeast extract, 2% (w/v) Bacto-peptone, 3% Ethanol, 3% glycerol, 0.4mM Tryptophan, 0.36mM Adenine. qHTS Assay Protocol: 1.#Dispense 2.5 ul yeast growth medium per 1536 well plate. 2.#Transfer 23 nl per well of compound to plate. 3.#Dispense 2.5 ul yeast solution at appropriate seeding density per well. 4.#Incubate for 48 hours at 37C. 5.#Dispense 5 ul of CellTiterGlow solution per well. 6.#Incubate at ambient for 10 minutes. 7.#Read using bio-luminescence protocol on Viewlux.
Potency is read from the fitted curve at half-maximal effect.

SMILES | Potency | growth rescue (activation) [%]
O=C(COc1ccc2ccccc2c1)N1CCN(Cc2ccncc2)CC1 | – | -0.612
c1ccc2c(c1)[I+]c1ccccc1-2 | 0.291 µM (active) | –
CC1=CC(=Cc2sc3ccccc3[n+]2C)C=C(C)O1 | – | 0.11
C=CCN1CCC23c4c5ccc(O)c4O[C@H]2C(=O)CC[C@@]3(O)C1C5 (stereo not given in full) | – | -26.3
C=CCN1C(=O)C2(C(C(=O)OCC)=C(N)Oc3c2c(=O)oc2ccccc32)c2ccccc21 (stereo not given) | – | 16.6
N[C@@H](Cc1c[nH]c2ccccc12)c1nnc(SCc2c(F)cccc2Cl)o1 | – | -0.901
O=C1NC(=O)C(CCc2ccccn2)(Cc2cccc(Cl)c2Cl)C(=O)N1c1ccc(Br)cc1 (stereo not given) | 11.2 µM (active) | –
CC(=O)NBr | – | 1.86
Clc1ccc2nc3c(c(-c4ccccc4)c2c1)CNCC3 | – | -2.55
Cc1nn(Cc2ccccc2Cl)c(Cl)c1C(=O)OC(C(=O)NC(N)=O)C(C)C (stereo not given) | – | 0.455
